Compound activity deposited in PubChem BioAssay by National Center for Advancing Translational Sciences (NCATS).
Sampled rows, rich in hits. Any-hit rate of the full collection: about 2.2%.
LDHA block = LDHA (human) enzyme inhibition | purified LDHA, NADH/diaphorase-resazurin fluorescence; hits give low values | activity change, % (values are at about 110 or 230 µM) | actives 0.15% (n = 480,000) | AID 1347041; in the data active = activity change below about -30%; inconclusive = mostly about -25% to -30%;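 also: plate controls were DMSO wells for no effect and wells without enzyme for full effect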
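Remaining NADH was detected by diaphorase (0.133 mg/mL) converting 37 µM resazurin to fluorescent resorufin, read at 0 and 20 minutes. The preceding 5-minute room-temperature reaction used 2 nM LDHA, 0.2 mM sodium pyruvate and 0.06 mM NADH at pH 7.4.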
TGFb inhibitor = TGF-b pathway inhibition. Potency, µM (top dose mostly 46.1 µM), without a hit: at the top dose activity, negative = inhibition, usual class: inhibitors. AID 588855. HepG2 CAGA-GFP TGF-b/SMAD3 reporter, GFP fluorescence, 18 h; TGF-beta stimulated, 500 pg/mL final. actives 1.2% (n = 410,000); also: potency is read from the fitted curve at half-maximal effect; % is scaled to controls: 0 for no effect and ±100 for the full control effect; nearly all actives have a fitted effect of over 65% in size
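Read-out: total well GFP (ex488/em500-530) summed from mean per-cell fluorescence. Cells: HEPG2 CAGA-GFP, 1% FBS DMEM, 18 h at 37 degrees C with 500 pg/mL final TGF-beta. Unstimulated wells served as the full-inhibition control; stimulated DMSO wells = 0%.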
ATXN2 expr inh = ATXN2 expression inhibition | Potency, µM (titrated, usually from 57 µM), for the others: at the top dose activity change, negative = inhibition, hits mostly inhibitors | AID 1745845 | actives 0.72% (n = 360,000) | HEK-293 ATXN2-luciferase reporter, luminescence, 24 h; also: potency is read from the fitted curve at half-maximal effect; % is scaled to controls: 0 for no effect and ±100 for the full control effect; nearly all actives have a fitted effect of over 55% in size
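qHTS (up to 57 uM final) was run with 24 h compound exposure of reporter cells at 37 °C. Each well was multiplexed: SteadyGlo luminescence measured ATXN2-luciferase expression after a fluorogenic Gly-Phe-AFC viability readout (25 uM final).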
HepG2 viability = kills HepG2 cells in TGF-b inhibitor counter-screen; HepG2 CAGA-GFP viability, ATP luminescence, 18 h; Potency, µM (top dose mostly 46.1 µM), without a hit: at the highest dose activity change, negative = cytotoxicity, hits mostly cytotoxic; actives 0.76% (n = 410,000); also: potency is read from the fitted curve at half-maximal effect
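CellTiter-Glo luminescence gave cytotoxicity after 18 hours at 37 degrees C. The cells were HepG2 CAGA-GFP in 1% FBS DMEM, stimulated with 500 pg/mL TGF-beta after compound addition. %Activity was normalised to no-cell wells (complete cell-killing) and DMSO (no toxicity), and curves were fitted and classified.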
S2 tox = viability counter-screen for ATXN expression inhibitors; S2 cells (HEK-293 line with an ATXN2-luciferase reporter) viability, CellTiter-Fluor protease fluorescence, 24 h; Potency, µM (top dose mostly 56.7 µM), hits mostly cytotoxic; actives 0.49% (n = 400,000); AID 651635; also: potency is read from the fitted curve at half-maximal effect; nearly all actives have a fitted effect of over 40% in size
mIDH1 inhibitor = blocks human mutant IDH1 R132H enzyme; O75874; IDH1-R132H enzyme, NADPH consumption, diaphorase/resazurin fluorescence; Potency, µM (titrated, usually from 76.6 µM), for the others: at the highest dose activity change, negative = inhibition, usual class: inhibitors; actives 0.093% (n = 390,000); AID 602179; also: potency is read from the fitted curve at half-maximal effect; % is scaled to controls: 0 for no effect and ±100 for the full control effect; nearly all actives have a fitted effect of over 65% in size
Target sequence (O75874 whole entry R132H, stated change not applied): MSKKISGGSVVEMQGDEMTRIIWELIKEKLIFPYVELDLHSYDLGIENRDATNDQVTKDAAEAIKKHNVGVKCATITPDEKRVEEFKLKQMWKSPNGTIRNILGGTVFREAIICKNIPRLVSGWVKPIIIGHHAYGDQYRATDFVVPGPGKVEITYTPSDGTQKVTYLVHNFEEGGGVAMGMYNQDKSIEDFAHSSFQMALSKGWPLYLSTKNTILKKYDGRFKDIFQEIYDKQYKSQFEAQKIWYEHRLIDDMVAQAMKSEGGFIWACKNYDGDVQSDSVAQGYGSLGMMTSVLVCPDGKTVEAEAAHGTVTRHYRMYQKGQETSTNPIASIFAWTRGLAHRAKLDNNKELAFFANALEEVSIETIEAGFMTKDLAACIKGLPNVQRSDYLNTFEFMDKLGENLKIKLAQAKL
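IDH1-R132H (0.5 ug/mL dispensed) in pH 7.5 Tris buffer was preincubated 30 min with compound, then given a substrate mix of 0.016 mM NADPH and 2 mM alpha-KG for 80 min at room temperature; remaining NADPH was read by diaphorase/resazurin fluorescence.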
The depositor's hits bear a star. Unless noted, calls follow the shape of the dose curve; as a rule, active = well fitted curve in the direction sought with a large enough effect; inconclusive = small, poorly fitted or top-dose-only effect, or another doubt; inactive = no such curve, though single readings can be large; an effect the other way counts as inactive or inconclusive.

For O=C(CCc1nc2ccccc2c(=O)[nH]1)N1CCN(S(=O)(=O)c2ccccc2Br)CC1 the results were LDHA block -2, TGFb inhibitor -29%, ATXN2 expr inh -20%, HepG2 viability -39%, S2 tox inactive and mIDH1 inhibitor 4%.
For Cc1ccc(NCCCn2cnc(C(=O)Nc3ccc(C)c(C)c3)n2)cc1C the results were LDHA block 1, TGFb inhibitor -8%, ATXN2 expr inh 2%, HepG2 viability 2%, S2 tox inactive and mIDH1 inhibitor 6%.
`O=S(=O)(Nc1ccccc1F)c1ccc(-c2cnc(C3CC3)o2)cc1` gave LDHA block 5.
For CN1C(=O)/C(=C/c2ccc(O)c([N+](=O)[O-])c2)NC1=S the results were LDHA block 9, TGFb inhibitor -1%, ATXN2 expr inh -11%, HepG2 viability -2%, S2 tox 25µM* and mIDH1 inhibitor 1%.
`O=C(/C=C/c1ccc(F)cc1)Nc1ccc(S(=O)(=O)N2CCOCC2)cc1` gave LDHA block -6, TGFb inhibitor 0%, ATXN2 expr inh 5%, HepG2 viability -4%, S2 tox inactive and mIDH1 inhibitor 0%.
OC(CNCCc1ccccc1)COc1ccc(OCC(O)CNCCc2ccccc2)cc1 (configuration not stated) was read as LDHA block -2, TGFb inhibitor inconclusive, ATXN2 expr inh 28µM*, HepG2 viability -90%, S2 tox inconclusive and mIDH1 inhibitor -18%.
`COc1cccc(-c2cccc(NC(=O)C3CCN(Cc4cnn(C)c4)CC3)c2)c1` gave LDHA block 0, TGFb inhibitor -1%, ATXN2 expr inh -2%, HepG2 viability 1%, S2 tox inactive and mIDH1 inhibitor 7%.
`COc1ccc(CCN(C)C(=O)c2cccc(S(=O)(=O)N3CCN(c4ccc(F)cc4)CC3)c2)cc1OC` gave LDHA block -1, TGFb inhibitor 11µM*, HepG2 viability -39%, S2 tox inconclusive and mIDH1 inhibitor 4%.
`Cc1nn(-c2ccccc2)nc1C(=O)Nc1ccc2c(c1)OCCO2` gave LDHA block 0, TGFb inhibitor 19%, ATXN2 expr inh 4%, HepG2 viability -13%, S2 tox inactive and mIDH1 inhibitor 9%.
For COc1cc(C=C2C(=O)C=CC2=O)ccc1O the results were LDHA block -8 and ATXN2 expr inh 13µM*.
COc1cccc(Nc2nc(C(N)CC(C)C)cs2)n1 (configuration not stated) was read as LDHA block -3, TGFb inhibitor 11µM*, ATXN2 expr inh -2%, HepG2 viability -103% and S2 tox inconclusive.
`CCCCCn1nc(C(=O)Nc2cccc(S(=O)(=O)NC3=NCCC3)c2)c2ccccc2c1=O` gave LDHA block -1.
`Cc1ccccc1-c1ccc(CN2C(C(C)C)C(=O)N(Cc3cn(CCC4OCCO4)nn3)CCS2(=O)=O)cc1` (configuration not stated) gave LDHA block 1, TGFb inhibitor inconclusive, ATXN2 expr inh inconclusive, HepG2 viability 0% and S2 tox inconclusive.
CCn1c(Cl)c(C=O)s/c1=N\S(=O)(=O)c1ccccc1 was read as LDHA block -7, TGFb inhibitor 3.5µM*, ATXN2 expr inh 13µM*, HepG2 viability 8.9µM*, S2 tox 14µM* and mIDH1 inhibitor -12%.
Cc1ccc(NC(=O)CN2CCCN(Cc3cc(C)ccc3C)S2(=O)=O)c(Cl)c1 was read as LDHA block -3, TGFb inhibitor inconclusive, HepG2 viability -24% and mIDH1 inhibitor -11%.
Screening O=C1/C(=C\c2ccccc2)CCC/C1=C/c1ccccc1 returned LDHA block -2, TGFb inhibitor inconclusive, ATXN2 expr inh inconclusive, HepG2 viability -1%, S2 tox inconclusive and mIDH1 inhibitor 3%.
`Cn1nnnc1N=N/C(=N/Nc1ccccc1)c1ccccc1` gave LDHA block 1, TGFb inhibitor -8%, ATXN2 expr inh 2.5µM*, HepG2 viability -36%, S2 tox 8.9µM* and mIDH1 inhibitor 0%.
COCCOC(=O)C1=C(C)NC(=S)NC1c1ccc(OCC(=O)N2CC(C)OC(C)C2)c(OC)c1 (configuration not stated) was read as LDHA block 0, TGFb inhibitor 9%, HepG2 viability 0%, S2 tox inactive and mIDH1 inhibitor 6%.
Screening O=C1C(Cc2ccccc2)Nc2ncnc(N3CCCCC3)c2N1Cc1ccccc1 (configuration not stated) returned LDHA block 1, TGFb inhibitor -1%, ATXN2 expr inh -5%, HepG2 viability -9%, S2 tox inactive and mIDH1 inhibitor -5%.
COCCOc1nc2c(c(=O)n(C)c(=O)n2C)n1Cc1ccccc1 was read as LDHA block 2.
Screening CCOC(=O)c1cnc2ccc(OCC)cc2c1N1CCN(c2ccccc2F)CC1 returned LDHA block -1, TGFb inhibitor 11µM*, ATXN2 expr inh 0%, HepG2 viability -27%, S2 tox inconclusive and mIDH1 inhibitor -13%.
COc1ccc(N2CCN(C(=S)Nc3ccc(C)cc3C)CC2)cc1 was read as LDHA block -3, TGFb inhibitor -15%, ATXN2 expr inh -21%, HepG2 viability 6.3µM*, S2 tox inactive and mIDH1 inhibitor 6%.
Screening CCc1nc2ccc(C(=O)Nc3cccc(NS(C)(=O)=O)c3)cn2c1N(CC)Cc1cccc(Br)c1 returned LDHA block -2, TGFb inhibitor inconclusive, ATXN2 expr inh 28µM*, HepG2 viability -73% and S2 tox inconclusive.
Screening COc1ccc(C(=O)Nc2cc(C)on2)c(OC)c1 returned LDHA block -10, TGFb inhibitor -19%, ATXN2 expr inh 1%, HepG2 viability -36%, S2 tox inactive and mIDH1 inhibitor 2%.
